In PubChem BioAssay (NCI):
The panel holds about 83,000 compounds, 20% with a hit somewhere; the sample as a whole holds those more often.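 Single-concentration screen, 48 h exposure, 96-well plates. Endpoint: percent growth. Below 10 = active.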 Unmarked numbers belong to inactive results. The source made the active and inactive calls.

Assays:
Assay in all cases: NCI-60 one-dose screen, 48 h (100 = growth as untreated, 0 = no growth, -100 = all killed)
Conditions in all cases: 10 µM unless noted
T-47D breast = tested on: T-47D breast
BT-549 breast = tested on: BT-549 breast
SW-620 colon = tested on: SW-620 colon
MCF7 breast = tested on: MCF7 breast
HCT-116 colon = tested on: HCT-116 colon
HCC-2998 colon = tested on: HCC-2998 colon
KM12 colon = tested on: KM12 colon

Row | Compound | growth (T-47D breast) | growth (BT-549 breast) | growth (SW-620 colon) | growth (MCF7 breast) | growth (HCT-116 colon) | growth (HCC-2998 colon) | growth (KM12 colon)
1 | O=C1/C(=C/c2ccccc2Br)COc2ccc(O)c(O)c21 | -7.17% (active) | 14.7% | 5.6% (active) | 20.9% | -3.23% (active) | 44.2% | -7.57% (active)
2 | N#CC1=C(N)Oc2c(sc3c(F)cccc23)C1c1ccc(F)cc1 (centres undefined) | 42.5% | 30.9% | 35.8% | 18.9% | 17.4% | 57.2% | 30.3%
3 | O=C1c2cccc3cccc(c23)C(=O)N1N1C(=O)c2cccc3c(N4CCOCC4)ccc(c23)C1=O | 91.7% | 87.2% | 100% | 94.9% | 91.3% |  | 100%
4 | COc1cccc(CNc2ncnc3c2ncn3C2OC(CO)C(O)C2O)c1O (centres undefined) | 16.6% | -9.05% (active) | 6.4% (active) | 65.5% | 10.2% |  | 36.6%
5 | COc1cc(-c2nc3cc(Cl)c(Cl)cc3[nH]2)ccc1OCC(=O)N=Nc1c(O)[nH]c2ccc([N+](=O)[O-])cc12 | 66.6% | 98.8% | 82.7% | 74% | 42.6% | 71.8% | 103%
6 | COc1cc(CNS(=O)(=O)c2ccc(C)cc2)ccc1OCc1cn(-c2ccc(F)cc2)nn1 | 53.7% | 83.6% | 98.6% | 85.9% | 83.6% |  | 97.6%
7 | COc1ccc2nc(NC(=O)CSc3nnc4n3S(=O)(=O)c3ccccc3N4C)sc2c1 | 99.2% | 113% | 107% | 96.6% | 97.1% | 108% | 111%
8 | N#Cc1c(NC(=O)c2ccccc2)sc2c1CCC(=O)C2 | -24.8% (active) | 16.2% | 11.6% | 4.73% (active) | 5.81% (active) |  | 8.5% (active)
9 | Nc1ncnc2c1N=C(c1ccc3c(c1)OCO3)CC(c1cccc(Nc3ccnc4cc(Cl)ccc34)c1)N2 (centres undefined) | 43.3% | 74.5% | 25.4% | 8.54% (active) | 6.7% (active) | 72% | 30.5%
10 | CN(CCOc1ccc(C#N)cc1)CCOc1ccc(C#N)cc1 | 79.9% | 91.3% | 57.8% | 211% | 66.2% |  | 71.4%
11 | COc1cc(CNC(=O)/C=C/C=C/c2ccc3c(c2)OCO3)ccc1OCc1cn(-c2ccc(C)c(C)c2)nn1 | 80.5% | 88.3% | 92.1% | 81.9% | 75.2% | 98% | 84%
12 | O=C(CSc1nc2sc3c(c2c(=O)n1-c1ccccc1)CCCCC3)N/N=C/c1ccc(F)cc1 | 16.9% | 48.4% | 53% | 26.8% | -26.2% (active) | 106% | 42.6%
13 | Cc1cnc(C(=O)NNc2nc3sc4c(c3c(=O)n2C)C(C)CCC4)cn1 (centres undefined) | -7.99% (active) | 25.8% | 10.2% | -12% (active) | 3.75% (active) | 29.5% | 6.33% (active)
14 | Cc1ccc(Sc2oc(-c3ccc(C)cc3)nc2[P+](c2ccccc2)(c2ccccc2)c2ccccc2)cc1 | 1.57% (active) | -30.9% (active) | -5.3% (active) | -23.8% (active) | 2.12% (active) | 1.79% (active) | -52.8% (active)
15 | Oc1ccc(CN2CCC(N3CCCCC3)CC2)c2cccnc12 | 15% | 38.9% | 30.2% | 11.8% | 18.9% | 32.2% | 30.8%
16 | CC(=O)Cc1nsc(NC(=O)c2cc(-c3cc(Cl)cc(Cl)c3)oc2C)n1 | 88.1% | 98.1% | 101% | 97.4% | 107% | 99.9% | 103%
17 | Cn1c(O)c(C=NCCN=Cc2c(O)n(C)c(=O)n(C)c2=O)c(=O)n(C)c1=O | 96.1% | 118% | 107% | 108% | 81.1% | 92.2% | 98.7%
18 | COCCn1c(-c2csc(-c3cn(C)c4ccc(OC)cc34)n2)cc2cccnc21 | 8.7% (active) | 43.6% | 15.1% | 47.5% | 57.2% | -3.8% (active) | 21.5%
19 | COc1cc(-c2cc(-c3ccc(N(C)C)cc3)nc(N3CCC(O)CC3)c2C#N)cc(OC)c1OC | 8.21% (active) | 30.6% | 21.1% | 0.557% (active) | -38.9% (active) |  | -0.387% (active)
20 | COC(=O)c1c2c(c(C)[n+]([O-])c1C)C(=O)C=C(NCc1ccc(Br)cc1)C2=O | -42.8% (active) | -93.5% (active) | -17.2% (active) | -56.9% (active) | -17.2% (active) |  | -11.3% (active)

Row | Compound | growth (T-47D breast) | growth (BT-549 breast) | growth (SW-620 colon) | growth (MCF7 breast) | growth (HCT-116 colon) | growth (HCC-2998 colon) | growth (KM12 colon)
21 | O=C(Nc1cccc([N+](=O)[O-])c1)c1cc2ccccc2cc1O | 3.67% (active) | -7.42% (active) | 6.15% (active) | -4.92% (active) | 7.4% (active) |  | -10.3% (active)
22 | COc1cnc2c(c1)C(=O)c1c-2n(CCCNCCO)c(=O)c2ccncc12 | -4.8% (active) | 19% | 9.91% (active) | 0.768% (active) | -49.8% (active) | 26.4% | 6.99% (active)
23 | CC1(c2ccccc2O)NN=C(/N=C/c2cccc([N+](=O)[O-])c2)N1C(Cc1c[nH]c2ccccc12)C(=O)O (centres undefined) | 91.1% | 97.5% | 94.9% | 77.3% | 87% | 97.8% | 96.4%
24 | COc1cc(NC(C)CCCNC(C)C)c2ncccc2c1OC (centres undefined) | 31.6% | 94.4% | 92.6% | 93.5% | 92% | 91.7% | 106%
25 | CCN(CC)c1ccc(/C=C/C(=O)c2ccc(Nc3nc(Nc4ccccc4)nc(Nc4ccccc4)n3)cc2)cc1 | 12.3% | 52.1% | 70.3% | 29.2% | 50.2% | 66.5% | 45.4%
26 | CN1C(=O)/C(=C/c2cn(-c3ccccc3)nc2-c2ccccc2)SC1=S | 96.1% | 106% | 98.8% | 83.6% | 99.8% | 115% | 102%
27 | C#CCOc1cccc(Nc2ncnc3c(NC(=O)C=C)cccc23)c1 | 4.83% (active) | 8.49% (active) | 15.2% | 16.4% | 6.27% (active) | 79% | 9.96% (active)
28 | Cc1cc2c(O)c(-c3cccc(Cl)c3)c3sc(=O)oc3c2cc1C | 14.8% | 58.8% | 35% | 26.3% | 18.1% | 73.1% | 64.3%
29 | N#C/C(=C\c1ccc(-c2ccc(Cl)cc2)o1)C(=O)Nc1ncc(Cc2ccc(Cl)cc2)s1 | 14.3% | 58.2% | 13.7% | 45.9% | 3.14% (active) | 77.5% | 36.8%
30 | COC(C(=O)[C@@H](O)[C@@H](C)O)[C@@H]1Cc2cc3cc(O[C@H]4C[C@@H](O[C@H]5C[C@@H](O)[C@H](O)C(C)O5)[C@H](O)C(C)O4)cc(O)c3c(O)c2C(=O)[C@H]1O[C@H]1C[C@@H](O[C@H]2C[C@@H](O[C@H]3C[C@@H](OC)[C@H](O)C(C)O3)[C@@H](O)C(C)O2)[C@H](O)C(C)O1 (some centres undefined) | 35.2% | 38.2% | 39.7% | 11.5% | 11.2% | 63.7% | 40%
31 | N=C(N)c1ccc(-c2ccc(-c3ccc(F)cc3)o2)o1 | 21.4% | 55.3% | -36.7% (active) | 10.5% | 2.27% (active) | 18.4% | 7.92% (active)
32 | N#C/C(=C\c1ccc(Br)cc1)n1nnc2ccc(F)cc21 | 8.46% (active) | 1.54% (active) | -48.4% (active) | 5.23% (active) | -75.3% (active) | -63.6% (active) | -24.7% (active)
33 | COc1ccc(NC(=O)c2sc3nc(C)c(C(=O)/C=C/c4cccc(OC)c4)cc3c2N)cc1 | 49.5% | 56.3% | 0.0421% (active) | 14.3% | 22.8% | 23.8% | 25.7%
34 | O=C(Nc1ncc(Cc2ccc(Cl)c(C(F)(F)F)c2)s1)c1ccc2nnsc2c1 | 24.8% | 65.5% | 44.3% | 20.4% | 45% | 10.6% | 37.8%
35 | CN1CCN(Cc2ccc(NC(=O)c3cncc(C#Cc4cnc(N)c5ccccc45)c3)cc2C(F)(F)F)CC1 | -60.6% (active) | 25.9% | -73.4% (active) | -76.8% (active) | -60.9% (active) | -92.3% (active) | -86.6% (active)
36 | CCOC(=O)C#Cc1c(C(=O)OCC)nnn1[C@@H]1O[C@H](CO)[C@H]2OC3(CCCCC3)O[C@H]21 | 13.2% | 94.2% | -70.9% (active) | 8.45% (active) | 66.5% | 85.4% | 94.5%
37 | CCc1nc2c(=O)[nH]cnc2o1 | 105% | 102% | 106% | 96.4% | 103% | 109% | 110%
38 | COc1ccc(C(=S)N2CCN(c3ccccc3Cl)CC2)cc1OC | 79% | 90.6% | 106% | 106% | 87.1% |  | 123%
39 | Cn1c(-c2ccc(Br)cc2)c(O)c(=O)c2c(F)cccc21 | 57.7% | 70.6% | 51% | 37.1% | 35.1% | 64.5% | 53.3%
